Read-outs that look alike come from different tables or passages of the source.
Tests used:
Design in all cases: species or system human, MV4-11 + K-562 + COLO205 + SK-N-BE2 + OVCAR-8
CDC42BPG = conditions: read-out: apparent Kd, n = 1
EGFR = conditions: read-out: apparent Kd, compound concentrations: 100 nM and 1000 nM (sheet 'Samples'), n = 1
FLT3 = conditions: read-out: apparent Kd; compound concentrations:100 nM and 1000 nM (sheet 'Samples'); n = 1
MAPK11 = conditions: read-out: apparent Kd, compound concentrations: 100 nM and 1000 nM (sheet 'Samples'), n = 1
MAPKAPK2 = conditions: read-out: apparent Kd, compound concentrations: 100 nM and 1000 nM (sheet 'Samples'), n = 1
TNK2 = conditions: read-out: apparent Kd; compound concentrations: 100 nM and 1000 nM (sheet 'Samples'), CATDS: 0.23701561839687901; n = 1
MAPK14 = conditions: read-out: apparent Kd; compound concentrations: 100 nM and 1000 nM (sheet 'Samples'), CATDS: 0.223513912329704; n = 1
CAMK2B = conditions: read-out: apparent Kd, n = 1
PBK = conditions: read-out: apparent Kd; compound concentrations:100 nM and 1000 nM (sheet 'Samples'); n = 1
PKN1 = conditions: read-out: apparent Kd, n = 1
CDC42BPA = conditions: read-out: apparent Kd; compound concentrations: 100 nM and 1000 nM (sheet 'Samples'), CATDS: 4.4382649306469998E-2; n = 1
CDC42BPB = conditions: read-out: apparent Kd; compound concentrations: 100 nM and 1000 nM (sheet 'Samples'), CATDS: 5.2868246392704099E-2; n = 1
CDC7 = conditions: read-out: apparent Kd; compound concentrations: 100 nM and 1000 nM (sheet 'Samples'), CATDS: 6.9489626335847196E-2; n = 1
CLK4 = conditions: read-out: apparent Kd; compound concentrations: 100 nM and 1000 nM (sheet 'Samples'), CATDS: 5.9316803085408598E-2; n = 1
GSK3A = conditions: read-out: apparent Kd; compound concentrations: 100 nM and 1000 nM (sheet 'Samples'), CATDS: 0.14981802566128199; n = 1
GSK3B = conditions: read-out: apparent Kd; compound concentrations: 100 nM and 1000 nM (sheet 'Samples'), CATDS: 0.15901528532749901; n = 1
LATS1 = conditions: read-out: apparent Kd; compound concentrations: 100 nM and 1000 nM (sheet 'Samples'), CATDS: 0.14331063333654301; n = 1
NQO1 = conditions: read-out: apparent Kd; compound concentrations: 100 nM and 1000 nM (sheet 'Samples'), CATDS: 4.4968257492060203E-2; n = 1
PKN2 = conditions: read-out: apparent Kd; compound concentrations: 100 nM and 1000 nM (sheet 'Samples'), CATDS: 0.153152330435843; n = 1
PKN3 = conditions: read-out: apparent Kd; compound concentrations: 100 nM and 1000 nM (sheet 'Samples'), CATDS: 4.6811653986635102E-2; n = 1
ROCK1 = conditions: read-out: apparent Kd; compound concentrations: 100 nM and 1000 nM (sheet 'Samples'), CATDS: 5.1294364781544602E-2; n = 1
ROCK2 = conditions: read-out: apparent Kd; compound concentrations: 100 nM and 1000 nM (sheet 'Samples'), CATDS: 6.2443237217646497E-2; n = 1
RPS6KA5 = conditions: read-out: apparent Kd; compound concentrations: 100 nM and 1000 nM (sheet 'Samples'), CATDS: 4.9211147170022597E-2; n = 1
RPS6KB1 = conditions: read-out: apparent Kd; compound concentrations: 100 nM and 1000 nM (sheet 'Samples'), CATDS: 0.131217569210515; n = 1
FN3KRP = conditions: read-out: apparent Kd; compound concentrations: 100 nM and 1000 nM (sheet 'Samples'), CATDS: 0.322807069227038; n = 1
NQO2 = conditions: read-out: apparent Kd; compound concentrations: 100 nM and 1000 nM (sheet 'Samples'), CATDS: 0.51408272608471794; n = 1
MYLK3 = conditions: read-out: apparent Kd; compound concentrations: 100 nM and 1000 nM (sheet 'Samples'), CATDS: 0.26108904226554702; n = 1
NLK = conditions: read-out: apparent Kd; compound concentrations: 100 nM and 1000 nM (sheet 'Samples'), CATDS: 0.267890772302949; n = 1
TNIK = conditions: read-out: apparent Kd; compound concentrations: 100 nM and 1000 nM (sheet 'Samples'), CATDS: 0.264395551516103; n = 1
[1] = compound concentrations:100 nM and 1000 nM (sheet 'Samples')

Question: What does the source list for `CS(=O)(=O)CCNCc1ccc(-c2ccc3ncnc(Nc4ccc(OCc5cccc(C(F)(F)F)c5)cc4)c3c2)o1.Cl` [GW567808A]?
Answer: potency estimated from few doses (CDC42BPG; [1]): 1820 nM; potency estimated from few doses (EGFR; CATDS: 0.39562285113590601): 995 nM; potency estimated from few doses (FLT3): 1430 nM

Question: With `Nc1c(C(=O)c2cccc(CCS(N)(=O)=O)c2)cnn1-c1ccc(F)cc1` [RO1162009-000] as the molecule, how does the potency estimated from few doses (CDC42BPG; compound concentrations: 100 nM and 1000 nM (sheet 'Samples'), CATDS: 0.22426146716058901) read?
Answer: 1250 nM

Question: What about the potency estimated from few doses (MAPK11; CATDS: 0.36528894613698598) of the same molecule?
Answer: 500 nM

Question: What about the potency estimated from few doses (MAPKAPK2; CATDS: 0.21813918573992899) of the same molecule?
Answer: 1340 nM

Question: And the potency estimated from few doses (TNK2)?
Answer: 1100 nM

Question: Which potency estimated from few doses (CDC42BPG; compound concentrations: 100 nM and 1000 nM (sheet 'Samples'), CATDS: 0.14684216194917399) does the source give for `Nc1c(C(=O)c2cccc(-c3ccc[n+]([O-])c3)c2)cnn1-c1ccc(F)cc1F` [RO1166259-000] here?
Answer: 1410 nM

Question: And the potency estimated from few doses (MAPK11; CATDS: 0.59050582210334401)?
Answer: 10.2 nM

Question: What about the potency estimated from few doses (MAPK14) of the same molecule?
Answer: 100 nM

Question: What about the potency estimated from few doses (MAPKAPK2; CATDS: 0.33085096444850498) of the same molecule?
Answer: 31.2 nM

Question: Which potency estimated from few doses (CAMK2B; [1]) does the source give for `C[C@@H]1CCN(C(=O)CO)C[C@@H]1N(C)c1ncnc2[nH]ccc12` [PFE-PKIS_34] here?
Answer: 563 nM

Question: And the potency estimated from few doses (PBK)?
Answer: 1930 nM

Question: What about the potency estimated from few doses (PKN1; [1]) of the same molecule?
Answer: 1140 nM

Question: How did the potency estimated from few doses (CDC42BPA) turn out when `Nc1nonc1-c1nc2cnccc2n1C1CCCCC1` [SB-734117] was run?
Answer: 2000 nM

Question: And the potency estimated from few doses (CDC42BPB)?
Answer: 1000 nM

Question: And the potency estimated from few doses (CDC7)?
Answer: 446 nM

Question: And the potency estimated from few doses (CLK4)?
Answer: 693 nM

Question: And the potency estimated from few doses (GSK3A)?
Answer: 91.8 nM

Question: What about the potency estimated from few doses (GSK3B) of the same molecule?
Answer: 83.3 nM

Question: What about the potency estimated from few doses (LATS1) of the same molecule?
Answer: 98.8 nM

Question: What about the potency estimated from few doses (NQO1) of the same molecule?
Answer: 1880 nM

Question: And the potency estimated from few doses (PKN1; compound concentrations: 100 nM and 1000 nM (sheet 'Samples'), CATDS: 5.3241919532380499E-2)?
Answer: 977 nM

Question: What about the potency estimated from few doses (PKN2) of the same molecule?
Answer: 88.5 nM

Question: What about the potency estimated from few doses (PKN3) of the same molecule?
Answer: 1580 nM

Question: And the potency estimated from few doses (ROCK1)?
Answer: 1110 nM

Question: And the potency estimated from few doses (ROCK2)?
Answer: 596 nM

Question: And the potency estimated from few doses (RPS6KA5)?
Answer: 1300 nM

Question: What about the potency estimated from few doses (RPS6KB1) of the same molecule?
Answer: 115 nM

Question: What does the source list for `CS(=O)(=O)CCNCc1cc(-c2cc3c(Nc4ccc(OCc5cccc(F)c5)c(Cl)c4)ncnc3s2)cs1` [GSK300014A]?
Answer: potency estimated from few doses (CAMK2B; compound concentrations: 100 nM and 1000 nM (sheet 'Samples'), CATDS: 0.17838032280045099): 575 nM; potency estimated from few doses (EGFR; CATDS: 0.186882259763333): 481 nM; potency estimated from few doses (FN3KRP): 112 nM; potency estimated from few doses (NQO2): 48.6 nM

Question: With `O=C(Nc1n[nH]c2cc(-c3ccccc3)ccc12)C1CC1` [SB-732941] as the molecule, how does the potency estimated from few doses (CDC42BPG; compound concentrations: 100 nM and 1000 nM (sheet 'Samples'), CATDS: 0.214831425335373) read?
Answer: 2210 nM

Question: And the potency estimated from few doses (MYLK3)?
Answer: 1450 nM

Question: What about the potency estimated from few doses (NLK) of the same molecule?
Answer: 1380 nM

Question: And the potency estimated from few doses (TNIK)?
Answer: 1420 nM
